Results published in PubChem BioAssay (NCATS).
Results filed as inconclusive are left out. Unless noted, calls follow the shape of the dose curve; as a rule, active = well fitted curve in either direction with a large enough effect (not every such curve was filed as active); inconclusive = small, poorly fitted or top-dose-only effect, or another doubt; inactive = flat fitted curve, though single readings scatter.

What was measured:
[1] = AP1 Signaling Pathway (AID 357); settings: ME-180 AP-1-bla reporter, EGF-induced, beta-lactamase ratio, 5 h; at 17.2 µM (top of the series) unless noted;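 also: ME-180 reporter cells stimulated with EGF at its EC50 level; % is scaled to controls: 0 for no effect and ±100 for the full control effect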
Method in brief: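 Titration-series screen for positive or negative modulators of EC50 EGF-induced signaling in ME-180 cells carrying an AP-1-driven beta-lactamase reporter. After 5 hours at 37 degrees Celsius, CCF4 460nm/530nm emission ratio gave %Activity; AC50 values derived.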

[2] = NFAT Signaling Pathway (AID 444); settings: Jurkat NFAT-bla M1, carbachol, beta-lactamase ratio, 5 h; at 17.2 µM (top of the series) unless noted;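 also: carbachol stimulus at about its EC50 of 1 µM final; % is scaled to controls: 0 for no effect and ±100 for the full control effect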
Method in brief: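 Jurkat cells with NFAT-driven β-lactamase reporter and co-expressed M1 receptor, stimulated with carbachol (final 1 uM, ~EC50), compound titration, 5 h at 37 °C. CCF4 loaded 1 h at RT; 460/530 nm ratio gave %activity and AC50.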

[3] = Stat Signaling Pathway (AID 446); settings: ME-180 (cervical carcinoma) SIE beta-lactamase reporter, IL-6 stimulated, 5 h; at 17.2 µM (top of the series) unless noted;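 also: ME-180 cervical cancer cells given 40 pM IL-6 alongside compound; SIE-controlled beta-lactamase reporter measured as 460/530 nm FRET emission ratio; % is scaled to controls: 0 for no effect and ±100 for the full control effect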
Method in brief: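 FRET read-out (405 nm excitation, 460/530 nm emission) of a beta-lactamase reporter under a STAT-inducible element in ME-180 cervical carcinoma cells. Cells with compound receive 40 pM IL-6 for 5 h. Values are normalised to AC90 stimulation and AC90 JAK-inhibitor controls.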

[4] = biological target: Glucocorticoid receptor (Homo sapiens) (UniProt P04150); assay: GR-GFP Redistribution (AID 450;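 active = compounds whose dose series gives a full or clear partial fitted curve of increased nuclear translocation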; also: potency is read from the fitted curve at half-maximal effect)
Sequence of Glucocorticoid receptor (Homo sapiens) (P04150 whole entry, looked up): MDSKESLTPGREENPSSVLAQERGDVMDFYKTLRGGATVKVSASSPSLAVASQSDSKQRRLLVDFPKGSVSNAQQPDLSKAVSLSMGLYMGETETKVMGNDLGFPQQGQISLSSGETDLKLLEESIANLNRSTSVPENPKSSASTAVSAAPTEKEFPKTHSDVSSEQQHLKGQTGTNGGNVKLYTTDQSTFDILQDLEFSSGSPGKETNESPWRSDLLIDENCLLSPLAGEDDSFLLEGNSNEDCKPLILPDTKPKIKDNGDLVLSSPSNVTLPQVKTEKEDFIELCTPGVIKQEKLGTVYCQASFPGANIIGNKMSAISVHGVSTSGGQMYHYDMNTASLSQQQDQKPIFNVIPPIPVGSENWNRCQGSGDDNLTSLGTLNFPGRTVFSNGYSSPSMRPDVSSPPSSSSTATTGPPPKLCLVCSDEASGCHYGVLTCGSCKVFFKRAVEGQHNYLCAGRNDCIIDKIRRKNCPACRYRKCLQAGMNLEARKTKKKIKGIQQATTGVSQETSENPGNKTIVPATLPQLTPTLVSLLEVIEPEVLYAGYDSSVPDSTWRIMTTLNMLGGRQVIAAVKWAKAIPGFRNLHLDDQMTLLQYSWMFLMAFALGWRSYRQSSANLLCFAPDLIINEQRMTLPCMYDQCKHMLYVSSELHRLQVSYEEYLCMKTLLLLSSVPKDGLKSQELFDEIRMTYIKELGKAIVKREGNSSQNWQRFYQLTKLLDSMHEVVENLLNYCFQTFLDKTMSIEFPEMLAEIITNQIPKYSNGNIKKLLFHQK

CC(NC(=O)CSc1nnc(COc2ccccc2)o1)c1ccccc1 (centres undefined)
inactive: activity change, negative = inhibition [1] -6.03% | activity change, negative = inhibition [2] -0.274% | activity, negative = inhibition [3] 2.03% | Potency [4] > 20.6 µM

O=C(CNC1=NCCC1)c1ccc2c(c1)OCCO2
inactive: activity change, negative = inhibition [1] 5.51% | activity change, negative = inhibition [2] -10.1% | activity, negative = inhibition [3] -3.23% | Potency [4] > 20.6 µM

CC(C)OC(=O)c1sc2nc3c(cc2c1N)C(=O)CCC3
inactive: activity change, negative = inhibition [1] -5.75% | activity change, negative = inhibition [2] 7.77% | activity, negative = inhibition [3] -1.01% | Potency [4] > 20.6 µM

Cc1ccc2[nH]c3c(c2c1)CN(C(=O)CN1CCN(c2ccccn2)CC1)CC3
inactive: activity change, negative = inhibition [1] -13.5% | activity change, negative = inhibition [2] 22.4% | activity, negative = inhibition [3] -12.2% | Potency [4] > 20.6 µM

CCOC(=O)c1ccc(NCC(O)COc2ccccc2)cc1 (centres undefined)
inactive: activity change, negative = inhibition [1] -4.75% | activity change, negative = inhibition [2] -1.02% | activity, negative = inhibition [3] -4.83% | Potency [4] > 20.6 µM

c1ccc(OCc2nn3c(-c4cccnc4)nnc3s2)cc1
inactive: activity change, negative = inhibition [1] -6.61% | activity change, negative = inhibition [2] 2.29% | activity, negative = inhibition [3] -4.47% | Potency [4] > 20.6 µM

CCc1cccc(C)c1N(C(=O)Cn1c(=O)[nH]c2ccccc21)C(C)COC (centres undefined)
inactive: activity change, negative = inhibition [1] -2.33% | activity change, negative = inhibition [2] 17.7% | activity, negative = inhibition [3] -1.06% | Potency [4] > 20.6 µM

Nn1c(SCC(=O)Nc2ccc3c(c2)OCCO3)nnc1C(F)(F)F
inactive: activity change, negative = inhibition [1] 3.25% | activity change, negative = inhibition [2] -1.93% | activity, negative = inhibition [3] 9.15% | Potency [4] > 20.6 µM

CCC(=O)Nc1nc2ccccc2n1CCN(C)C
inactive: activity change, negative = inhibition [1] 3.29% | activity change, negative = inhibition [2] -7.56% | activity, negative = inhibition [3] 10.7% | Potency [4] > 20.6 µM

Cc1nc2c(=O)n(C)c(=O)[nH]c2n1Cc1ccccc1
inactive: activity change, negative = inhibition [1] 10.3% | activity change, negative = inhibition [2] 14.6% | activity, negative = inhibition [3] -0.854% | Potency [4] > 20.6 µM

O=C1CC(C(=O)O)c2ccccc2N1 (centres undefined)
inactive: activity change, negative = inhibition [1] 2.72% | activity change, negative = inhibition [2] -1.33% | activity, negative = inhibition [3] 6.42% | Potency [4] > 20.6 µM

CC(=O)N=C(N)Sc1nc2ccccc2[nH]1
inactive: activity change, negative = inhibition [1] 12.8% | activity change, negative = inhibition [2] -12.3% | activity, negative = inhibition [3] 1.5% | Potency [4] > 20.6 µM

N#CCc1nc2c3c4c(sc3ncn2n1)CCCC4
inactive: activity change, negative = inhibition [1] -0.68% | activity change, negative = inhibition [2] -9.45% | activity, negative = inhibition [3] 5.72% | Potency [4] > 20.6 µM

COc1ccc(Nc2nc(Nc3ccc(OC)cc3)nc(-n3[nH]c(=O)c(C)c3C)n2)cc1
inactive: activity change, negative = inhibition [1] 22.4% | activity change, negative = inhibition [2] -1.75% | activity, negative = inhibition [3] 8.62% | Potency [4] > 20.6 µM

CCOCCn1c(SCc2c(F)cccc2Cl)nc2c1c(=O)[nH]c(=O)n2C
inactive: activity change, negative = inhibition [1] -8.65% | activity change, negative = inhibition [2] -17.4% | activity, negative = inhibition [3] -2.5% | Potency [4] > 20.6 µM

COCCCn1c2nc3ccccc3nc2c2c(=O)n(-c3ccccc3OC)c(C)nc21
inactive: activity change, negative = inhibition [1] -7.38% | activity change, negative = inhibition [2] -8.29% | activity, negative = inhibition [3] 5.28% | Potency [4] > 20.6 µM

CSc1nncc(=O)[nH]1
inactive: activity change, negative = inhibition [1] 16.2% | activity change, negative = inhibition [2] 0.69% | activity, negative = inhibition [3] -3.78% | Potency [4] > 20.6 µM

COc1ccccc1-c1cc(-c2cc(Cl)ccc2O)n[nH]1
inactive: activity change, negative = inhibition [1] 5.68% | activity change, negative = inhibition [2] 2.8% | activity, negative = inhibition [3] 8.92% | Potency [4] > 20.6 µM

Cc1ccc(-n2ncc3c(NCCCOC(C)C)ncnc32)c(C)c1
inactive: activity change, negative = inhibition [1] -18.8% | activity change, negative = inhibition [2] 25.7% | activity, negative = inhibition [3] -8.86% | Potency [4] > 20.6 µM

COc1ccc(/C(O)=C2/C(=O)C(=O)N(CCCN(C)C)C2c2ccccc2)cc1Cl (centres undefined)
inactive: activity change, negative = inhibition [1] 8.68% | activity change, negative = inhibition [2] -3.88% | activity, negative = inhibition [3] 12.1% | Potency [4] > 20.6 µM

CC(C)CN1C(=O)NC(NC(=O)c2cccnc2)(C(F)(F)F)C1=O (centres undefined)
inactive: activity change, negative = inhibition [1] -6.13% | activity change, negative = inhibition [2] 3.51% | activity, negative = inhibition [3] -1.02% | Potency [4] > 20.6 µM

COC(=O)c1c(C)noc1-c1cc(C)on1
inactive: activity change, negative = inhibition [1] 10.7% | activity change, negative = inhibition [2] 10.8% | activity, negative = inhibition [3] 8.94% | Potency [4] > 20.6 µM

CN(C)c1ccc(C2C3C(=O)N(c4ccc(C(=O)O)cc4)C(=O)C3ON2c2ccccc2)cc1 (centres undefined)
inactive: activity change, negative = inhibition [1] -1.48% | activity change, negative = inhibition [2] 17.3% | activity, negative = inhibition [3] 5.33% | Potency [4] > 20.6 µM

CC(C)C1Cc2c(C#N)c(N)sc(=S)c2CO1 (centres undefined)
inactive: activity change, negative = inhibition [1] -19.3% | activity change, negative = inhibition [2] -23.4% | activity, negative = inhibition [3] 1.85% | Potency [4] > 20.6 µM

COc1ccc(Oc2nc3c(c(=O)n(C)c(=O)n3C)n2Cc2cccc(OC)c2)cc1
inactive: activity change, negative = inhibition [1] -6% | activity change, negative = inhibition [2] -3.53% | activity, negative = inhibition [3] -2.94% | Potency [4] > 20.6 µM

O=c1[nH]c(-c2ccccn2)nc2ccccc12
inactive: activity change, negative = inhibition [1] -2.38% | activity change, negative = inhibition [2] -10.6% | activity, negative = inhibition [3] 13.3% | Potency [4] > 20.6 µM
